The nature of assay [1]: Cell Viability - Mesenchymal (AID 546).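 Note: cells exposed to compound for 40 hours before reading.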 Particulars: mesenchymal cells viability, qHTS; activity change, negative = cytotoxicity: at 91.7 µM (top of the series). In short, it runs like this:
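In this qHTS cytotoxicity format, glomerulus-derived human mesenchymal kidney cells received compound for 40 hr, then luciferase-based ATP quantitation. Concentration-response data were fitted with the Hill equation.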
A general note: In qHTS, concentration-response curves come from the screen itself.

Assay [2] can be described thus: Cellular Toxicity (caspase-3) Jurkat (AID 655).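 Note: cells exposed to compound for 16 h at 37 °C before reading.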 Particulars: Jurkat caspase-3 activation, luminescence; caspase-3 activation: at 92.2 µM (top of the series), DMSO = 0%, tamoxifen = 100%. The gist of the method:
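Jurkat cells (5000/well) in complete medium were treated with compounds for 16 hr at 37 °C, then Caspase-Glo 3/7 luminescence was read after 20 min at room temperature. Data normalized to DMSO (basal) and 100 uM tamoxifen (100%); AC50 from Hill fit.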

The nature of assay [3]: Cell Viability - LYMP1-002 - Assay at 16 hr (AID 948).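 Note: 0% = DMSO alone and full effect = 92 µM tetraoctylammonium bromide.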 The gist of the method:
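Human lymphoblastoid cells (LYMP1-002), 2500/well, were preincubated 5 hr at 37 C, then exposed to compounds for 16 hr at 37 C in complete medium. Cellular ATP was read by CellTiter-Glo luminescence after 30 min at room temperature; AC50 from Hill fits.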

A short description of assay [4]: Cell Viability - LYMP2-003 (AID 965).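 For activity change, negative = cytotoxicity: 0% = DMSO only and full effect = 92 µM tetraoctylammonium bromide.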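 Note: cells exposed to compounds for 24 h before reading; nearly all actives have a fitted effect of over 50% in size.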 Note: potency is the fitted concentration of half-maximal effect. In short, it runs like this: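 Human lymphoblastoid cells (2500/well) were pre-incubated 5 hr at 37 C, then exposed to compounds over a concentration range for 24 hr at 37 C. Intracellular ATP was read by CellTiter-Glo luminescence; AC50 came from Hill-equation fits.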
The nature of assay [5]: Cell Viability - LYMP2-026 (AID 989). Note: nearly all actives have a fitted effect of over 50% in size. Note: potency is the fitted concentration of half-maximal effect. In short, it runs like this:
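Cells are seeded at 2500 per well and held 5 hr at 37 C. Compounds are added in concentration series for 24 hr, then CellTiter-Glo reagent is applied and luminescence read.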

The nature of assay [6]: qHTS assay for small molecule antagonists of retinoid X receptor alpha signaling (AID 588546; active = well fitted inhibition curve with a large enough effect in the signal ratio, with a control signal flat, not every such curve was filed as active; the % refers to the signal ratio;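 note: cells stimulated with 9-cis-retinoic acid as agonist; % is set by controls: 0 for no effect and ±100 for the full control effect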). Particulars: HEK293T RXRa-UAS-bla, beta-lactamase ratio, antagonist mode; measured here: W530 green channel, cytotoxicity proxy. In short, it runs like this: (§1)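 Beta-lactamase reporter inhibition, read as CCF4 fluorescence ratio (ex 405, em 460/530 nm) after 2 h at RT. HEK293T UAS-bla cells, 2500/well, were stimulated with 9-cis-RA at 500 or 100 nM final alongside test compound for 18 h at 37 C.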

The target in assay [7] is Retinoic acid receptor RXR-alpha (Homo sapiens) (UniProt P19793). The assay is described as above. Conditions: HEK293T RXRa-UAS-bla, beta-lactamase ratio, antagonist mode. In short, it runs like this:
as §1

Assay [8] can be described thus: qHTS assay for environmental chemicals that activate the Aryl hydrocarbon Receptor (AhR) signaling pathway (AID 651777). For activation: % of control where 0% means no effect. Note: nearly all actives have a fitted effect of over 15% in size. Note: potency is the fitted concentration of half-maximal effect. Conditions: 1A2-DRE human hepatoma cells, luciferase, 24 h; activation: stronger effect = higher value. In short, it runs like this: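 Induction of CYP1A2 transcription through AhR is detected by luciferase in 1A2-DRE hepatoma cells. Compounds or DMSO act for 24 hr at 37 C before a 30 min One-Glo step at room temperature.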

Assay [9] is described as follows: Cell Viability - LYMP2-011 (AID 969). Note: nearly all actives have a fitted effect of over 60% in size. Note: potency is the fitted concentration of half-maximal effect. In short, it runs like this:
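In this qHTS cytotoxicity format, compounds are tested across concentrations on human lymphoblastoid cells in complete medium for 24 hours at 37 C. Viability is taken as cellular ATP measured by luciferase luminescence.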

Assay [10] can be described thus: Cell Viability - LYMP2-013 (AID 970). Note: nearly all actives have a fitted effect of over 55% in size. Note: potency is the fitted concentration of half-maximal effect. The gist of the method: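 Cytotoxicity is scored as a concentration-dependent drop in intracellular ATP in human lymphoblastoid cells after 24 hr compound exposure at 37 C. ATP is quantified by luciferase luminescence, and AC50 values come from Hill-equation modeling.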
A short description of assay [11]: Cell Viability - LYMP2-021 (AID 974). For activity change, negative = cytotoxicity: % is set by controls: 0 for no effect and ±100 for the full control effect.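 Note: compound exposure lasts 24 hours at 37 °C; nearly all actives have a fitted effect of over 55% in size.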 Note: potency is the fitted concentration of half-maximal effect. The gist of the method: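 Loss of cellular ATP, measured with a luciferase-based CellTiter-Glo readout, serves as the toxicity signal in human lymphoblastoid cells treated for 24 hours at 37 C. Potency is reported as AC50 from a standard Hill model.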
Assay [12] is described as follows: Cell Viability - LYMP2-002 (AID 977).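 Note: compound exposure lasted 24 h at 37 °C.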 Note: potency is the fitted concentration of half-maximal effect. The gist of the method:
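In this qHTS viability screen, 2500 human lymphoblastoid cells per well receive compound for 24 hr at 37 C, and luciferase-based ATP luminescence gives the viability signal. Tetraoctylammonium bromide serves as positive control.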

A short description of assay [13]: Cell Viability - LYMP2-008 (AID 980). For activity change, negative = cytotoxicity: % is set by controls: 0 for no effect and ±100 for the full control effect. Note: nearly all actives have a fitted effect of over 60% in size. Note: potency is the fitted concentration of half-maximal effect. The gist of the method: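 Cells seeded at 2500/well and rested 5 hr at 37 C; compounds added over a concentration range and incubated 24 hr at 37 C; CellTiter-Glo added, 30 min at room temperature; luminescence read and AC50 fitted with Hill model.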
The nature of assay [14]: Cell Viability - LYMP2-012 (AID 982).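 For activity change, negative = cytotoxicity: 0% = DMSO only and full loss = 92 µM tetraoctylammonium bromide.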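 Note: cellular ATP by luciferase luminescence where a drop means cytotoxicity; cells exposed to compound for one day before reading; nearly all actives have a fitted effect of over 55% in size.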 Note: potency is the fitted concentration of half-maximal effect.
The nature of assay [15]: Cell Viability - LYMP2-014 (AID 983).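 For activity change, negative = cytotoxicity: plate controls were DMSO only for no effect and 92 µM tetraoctylammonium bromide for full effect.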 Note: nearly all actives have a fitted effect of over 50% in size. Note: potency is the fitted concentration of half-maximal effect. In short, it runs like this: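 Cells are plated at 2500/well and left 5 hr at 37 C. Compounds are added across a concentration range and incubated 24 hr at 37 C in complete medium. CellTiter-Glo is added, and luminescence is read after 30 min at room temperature.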
The nature of assay [16]: Cell Viability - LYMP2-016 (AID 984). For activity change, negative = cytotoxicity: % is set by controls: 0 for no effect and ±100 for the full control effect. Note: nearly all actives have a fitted effect of over 55% in size. Note: potency is the fitted concentration of half-maximal effect. The gist of the method:
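Human lymphoblastoid cells (LYMP2-016), 2500/well in complete medium, preincubated 5 hr at 37 C, then compound-treated 24 hr at 37 C. Intracellular ATP read by CellTiter-Glo luminescence after 30 min at room temperature; AC50 from Hill-equation concentration-response fits.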

Assay [17] is described as follows: Cell Viability - LYMP2-020 (AID 986). Note: nearly all actives have a fitted effect of over 55% in size. Note: potency is the fitted concentration of half-maximal effect. The gist of the method:
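Seed 2500 cells per well and incubate 5 hr at 37 C. Add compounds at a concentration series and incubate 24 hr at 37 C. Add CellTiter-Glo, wait 30 min at RT, read luminescence, and fit a Hill curve for AC50.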

The nature of assay [18]: Cell Viability - LYMP2-024 (AID 988).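 For activity change, negative = cytotoxicity: plate controls were DMSO only for no effect and 92 µM tetraoctylammonium bromide for full effect.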 Note: nearly all actives have a fitted effect of over 60% in size. Note: potency is the fitted concentration of half-maximal effect. The gist of the method: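 qHTS cytotoxicity, human lymphoblastoid line, complete medium; 24 h cpd treatment, 37 C; CellTiter-Glo ATP luminescence readout; tetraoctylammonium bromide positive control; AC50 via Hill fit.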
Assay [19] can be described thus: Cell Viability - LYMP1-002 - Assay at 40 hr (AID 994). Note: nearly all actives have a fitted effect of over 60% in size. Note: potency is the fitted concentration of half-maximal effect. In short, it runs like this:
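Cells are plated at 2500 per well and rested 5 hr at 37 C. Compounds are added and incubated 40 hr at 37 C. CellTiter-Glo reagent is added for 30 min at room temperature before luminescence is read.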

The nature of assay [20]: Cell Viability - HepG2 (AID 433; calls by dose curve;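 note: potency is the fitted concentration of half-maximal effect; cells exposed to compound for 40 hours; potency for ATP loss meaning cytotoxicity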). Particulars: qHTS. The gist of the method: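 HepG2 hepatocellular carcinoma cells (1500/well) were treated with compounds for 40 h at 37 °C in complete medium; intracellular ATP was read by CellTiter-Glo luminescence. Data were normalized to DMSO and 100 uM tamoxifen, and AC50 came from Hill fits.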

Molecules are shown by their SMILES. Values joined by “and” are separate entries in the source; they are usually repeats but may differ in a detail not shown here. Identical values can stand only once. Results filed as inconclusive are left out. Active and inactive are the calls of the source. Unless noted, calls come from the whole dose curve; as a rule, active = well fitted curve in the direction sought with a large enough effect; inconclusive = small, poorly fitted or top-dose-only effect, or another doubt; inactive = no such curve, though single readings can be large; an effect the other way counts as inactive or inconclusive.

Retinoic acid receptor RXR-alpha (Homo sapiens), sequence (P19793 whole entry, looked up): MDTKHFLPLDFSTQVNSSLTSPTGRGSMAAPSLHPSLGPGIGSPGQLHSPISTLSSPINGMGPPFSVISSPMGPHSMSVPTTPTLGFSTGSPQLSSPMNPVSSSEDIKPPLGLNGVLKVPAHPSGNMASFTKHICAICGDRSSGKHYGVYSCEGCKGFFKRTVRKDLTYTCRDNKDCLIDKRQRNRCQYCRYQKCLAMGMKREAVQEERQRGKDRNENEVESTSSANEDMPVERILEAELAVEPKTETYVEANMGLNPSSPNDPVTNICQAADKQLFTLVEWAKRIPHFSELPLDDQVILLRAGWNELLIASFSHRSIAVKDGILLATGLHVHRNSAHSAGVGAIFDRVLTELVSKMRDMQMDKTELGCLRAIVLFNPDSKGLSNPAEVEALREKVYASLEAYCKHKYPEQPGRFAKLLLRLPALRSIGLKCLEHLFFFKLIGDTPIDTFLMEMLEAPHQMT

Regarding `CCN(CC)c1ccc(N)cc1`, the Potency result in assay [1], in assay [2], in assay [3] and in assay [5] was “inactive” throughout. In addition, the values for the Potency in [4] and in assay [8] were 39.8 µM (active) and 44.7 µM (active), respectively. The max response in [6] is 9.43%; in assay [7] it was -16.2% (inactive).
For `Oc1cc2c(cc1O)[C@H]1c3ccc(O)c(O)c3OC[C@@]1(O)C2`, in assay [2], the Potency entry is “inactive”. Besides, the Potency in assay [4] is 31.6 µM (active); in [9], 39.8 µM (active); in [10], 31.6 µM (active); in assay [11] it was 31.6 µM (active); in [12], 39.8 µM (active); in [13], 39.8 µM (active). Also, the Potency in assay [14] is 25.1 µM (active); in [15] it was 39.8 µM (active); in assay [16], 39.8 µM (active); in assay [17], 39.8 µM (active); in assay [18], 25.1 µM (active); in assay [5], 39.8 µM (active). Moreover, the Potency in [19] is 50.1 µM (active). Further, the values for the max response in [6] and in [7] were -1.27% and -15.2% (inactive), respectively. Also, in assay [8], the activation is -1.85% (inactive).
In the case of `O=C(O)c1ccc([N+](=O)[O-])cc1`, the Potency in assay [20] is > 92 µM (inactive). The Potency result in [1], in assay [3], in assay [4], in assay [9], in assay [10] and in assay [11] was “inactive” in each case. Further, the Potency result in [12], in assay [13], in [14], in assay [15], in [16] and in [17] was “inactive” each time. The Potency entry in assay [18], in [5] and in [19] was “inactive” each time. Besides, in assay [2], the caspase-3 activation was 85.2% (active). In addition, the max response in [6] is -8.75% and -3.59%; in assay [7] it was 3.05% (inactive) and 5.55% (inactive). For the same compound, in assay [8], the activation was 0.333% (inactive) and 2.14% (inactive).
Turning to `Nc1cc(C(=O)O)c(O)c(S(=O)(=O)O)c1`, in assay [20], the Potency was > 92 µM (inactive). Further, the Potency entry in assay [1], in assay [2], in [3], in assay [4], in [9] and in assay [10] was “inactive” throughout. In addition, the Potency entry in assay [11], in assay [12], in [13], in [14], in [15] and in [16] was “inactive” throughout. Besides, the Potency result in assay [17], in assay [18], in assay [5] and in [19] was “inactive” in each case. Moreover, the max response is 12.7% in assay [6] and 3.86% (inactive) in [7]. In [8], the activation was -2.49% (inactive).
Take `CCCCCCCCOc1ccc(C(=O)O)cc1`: the Potency in [20] is > 92 µM (inactive). Besides, the Potency entry in [1], in [2], in assay [3], in [4], in assay [9] and in assay [10] was “inactive” each time. Moreover, the Potency result in assay [11], in assay [12], in [13], in assay [14], in assay [15] and in assay [16] was “inactive” throughout. The Potency result in assay [17], in assay [18], in [5] and in [19] was “inactive” in each case. For the same compound, the max response in [6] is -3.84%; in [7], -6.4% (inactive). Besides, in [8], the activation is 8.38% (inactive).
With `C/C=C/C=C/C=O`, the Potency is > 92 µM (inactive) in [20]; 39.8 µM (active) in assay [4]; 50.1 µM (active) in [9]; 39.8 µM (active) in assay [10]; 39.8 µM (active) in assay [11]; 39.8 µM (active) in assay [13]. The Potency is 31.6 µM (active) in [14]; 39.8 µM (active) in assay [15]; 50.1 µM (active) in assay [16]; 31.6 µM (active) in assay [17]; 25.1 µM (active) in assay [18]; 39.8 µM (active) in assay [5]. Besides, the Potency result in [1], in assay [2], in assay [3] and in assay [19] was “inactive” each time. In assay [8], the activation was 0.0819% (inactive).
For `Cc1cc(-c2ccc(N=Nc3cc(S(=O)(=O)O)c4ccccc4c3N)c(C)c2)ccc1N=Nc1cc(S(=O)(=O)O)c2ccccc2c1N`, the Potency result in [2], in assay [4] and in assay [5] was “inactive” throughout. Also, the max response in [6] is -6.21%; in [7], 0.921% (inactive). Further, the activation in assay [8] was 0.307% (inactive).

These data come from PubChem BioAssay (NCATS).
